Assay results taken from PubChem BioAssay AID1159580 (chemical genetic matrix, 2015).
Out of some 5,500 compounds screened, about 2,000 (36%) were called active. Another 18% or so got no clear call; they are omitted. The list shows a part of the results. Values without a mark were called inactive. No stated cut-off is given here; in the data, active means normalized growth mostly below about 0.91 (no sharp cut-off); inconclusive means no clear call, values can overlap the other calls; inactive means mostly above about 0.92.

Assay: chemical genetic growth profiling, strain panel (AID 1159580);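 further: tested at 20 µM; growth read once vehicle control cultures reached saturation at 30 °C; 1 = growth at the plate median or of vehicle wells; lower values mean less growth of the strain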
Settings: growth OD

SMILES: CC(C)=CCC1=C(O)c2ccccc2C(=O)C1=O
- normalized growth (S. cerevisiae deletion strains, locus YJR075W, strain HOC1, hits give low values): 1.03
- normalized growth (S. cerevisiae deletion strains, locus YKL009W, strain mrt4, hits give low values): 0.945
- normalized growth (S. cerevisiae deletion strains, locus YKL068W, hits give low values): 0.887 (active)
- normalized growth (S. cerevisiae deletion strains, locus YKL085W, strain MDH1 (second series), hits give low values): 0.884 (active)
- normalized growth (S. cerevisiae deletion strains, locus YKL085W, strain MDH1, hits give low values): 0.884 (active)
- normalized growth (S. cerevisiae deletion strains, locus YKL160W, strain elf1, hits give low values): 0.741 (active)
- normalized growth (S. cerevisiae deletion strains, locus YKL190W, strain CNB1, hits give low values): 0.951
- normalized growth (S. cerevisiae deletion strains, locus YKR001C, strain vps1, hits give low values): 0.788 (active)
- normalized growth (S. cerevisiae deletion strains, locus YKR026C, strain gcn3, hits give low values): 0.775 (active)
- normalized growth (S. cerevisiae deletion strains, locus YKR091W, strain srl3, hits give low values): 0.809 (active)
- normalized growth (S. cerevisiae deletion strains, locus YLL001W, strain dnm1, hits give low values): 0.598 (active)
- normalized growth (S. cerevisiae deletion strains, locus YLL026W, hits give low values): 0.808 (active)
- normalized growth (S. cerevisiae deletion strains, locus YLL041C, strain sdh2, hits give low values): 0.815 (active)
- normalized growth (S. cerevisiae deletion strains, locus YLR027C, strain aat2, hits give low values): 0.823 (active)
- normalized growth (S. cerevisiae deletion strains, locus YLR039C, strain RIC1, hits give low values): 0.705
- normalized growth (S. cerevisiae deletion strains, locus YLR058C, strain SHM2, hits give low values): 0.954
- normalized growth (S. cerevisiae deletion strains, locus YLR102C, strain apc9, hits give low values): 0.963
- normalized growth (S. cerevisiae deletion strains, locus YLR113W, strain HOG1, hits give low values): 0.965
- normalized growth (S. cerevisiae deletion strains, locus YLR221C, strain rsa3, hits give low values): 0.819 (active)
- normalized growth (S. cerevisiae deletion strains, locus YLR258W, strain gsy2, hits give low values): 0.797 (active)
- normalized growth (S. cerevisiae deletion strains, locus YLR262C, strain YPT6 (second series), hits give low values): 0.334 (active)
- normalized growth (S. cerevisiae deletion strains, locus YLR262C, strain YPT6, hits give low values): 0.733
- normalized growth (S. cerevisiae deletion strains, locus YLR268W, strain sec22, hits give low values): 0.879 (active)
- normalized growth (S. cerevisiae deletion strains, locus YLR320W, strain mms22, hits give low values): 0.741 (active)
- normalized growth (S. cerevisiae deletion strains, locus YLR330W, strain CHS5, hits give low values): 0.948
- normalized growth (S. cerevisiae deletion strains, locus YLR342W, strain FKS1 (second series), hits give low values): 0.844
- normalized growth (S. cerevisiae deletion strains, locus YLR342W, strain FKS1, hits give low values): 0.727 (active)
- normalized growth (S. cerevisiae deletion strains, locus YLR357W, strain rsc2, hits give low values): 0.837 (active)
- normalized growth (S. cerevisiae deletion strains, locus YLR370C, strain arc18, hits give low values): 0.806 (active)
- normalized growth (S. cerevisiae deletion strains, locus YLR371W, strain rom2, hits give low values): 0.939
- normalized growth (S. cerevisiae deletion strains, locus YLR384C, strain iki3, hits give low values): 0.818 (active)
- normalized growth (S. cerevisiae deletion strains, locus YLR418C, strain cdc73, hits give low values): 1.03
- normalized growth (S. cerevisiae deletion strains, locus YML016C, strain PPZ1, hits give low values): 0.958
- normalized growth (S. cerevisiae deletion strains, locus YML032C, strain rad52, hits give low values): 0.906
- normalized growth (S. cerevisiae deletion strains, locus YML120C, strain ndi1, hits give low values): 0.759 (active)
- normalized growth (S. cerevisiae deletion strains, locus YML124C, strain tub3, hits give low values): 0.935
- normalized growth (S. cerevisiae deletion strains, locus YMR058W, strain fet3, hits give low values): 0.651 (active)
- normalized growth (S. cerevisiae deletion strains, locus YMR078C, strain ctf18, hits give low values): 0.921
- normalized growth (S. cerevisiae deletion strains, locus YMR125W, strain sto1, hits give low values): 0.884 (active)
- normalized growth (S. cerevisiae deletion strains, locus YMR129W, hits give low values): 0.773 (active)
- normalized growth (S. cerevisiae deletion strains, locus YMR205C, strain PFK2, hits give low values): 0.837 (active)
- normalized growth (S. cerevisiae deletion strains, locus YMR223W, strain ubp8, hits give low values): 0.864 (active)
- normalized growth (S. cerevisiae deletion strains, locus YMR231W, strain pep5, hits give low values): 0.791 (active)
- normalized growth (S. cerevisiae deletion strains, locus YMR263W, strain SAP30, hits give low values): 1.01
- normalized growth (S. cerevisiae deletion strains, locus YMR307W, strain GAS1, hits give low values): 0.721
- normalized growth (S. cerevisiae deletion strains, locus YNL067W, strain RPL9B, hits give low values): 0.989
- normalized growth (S. cerevisiae deletion strains, locus YNL071W, strain lat1, hits give low values): 0.837 (active)
- normalized growth (S. cerevisiae deletion strains, locus YNL128W, strain TEP1, hits give low values): 0.945
- normalized growth (S. cerevisiae deletion strains, locus YNL153C, strain GIM3, hits give low values): 0.965
- normalized growth (S. cerevisiae deletion strains, locus YNL183C, strain NPR1, hits give low values): 0.914
- normalized growth (S. cerevisiae deletion strains, locus YNL209W, strain ssb2, hits give low values): 0.715 (active)
- normalized growth (S. cerevisiae deletion strains, locus YNL233W, strain BNI4, hits give low values): 0.964
- normalized growth (S. cerevisiae deletion strains, locus YNL248C, strain rpa49, hits give low values): 0.974
- normalized growth (S. cerevisiae deletion strains, locus YNL250W, strain rad50, hits give low values): 0.897 (active)
- normalized growth (S. cerevisiae deletion strains, locus YNL271C, strain bni1, hits give low values): 0.892 (active)
- normalized growth (S. cerevisiae deletion strains, locus YNL298W, strain CLA4, hits give low values): 0.914
- normalized growth (S. cerevisiae deletion strains, locus YNL307C, strain MCK1, hits give low values): 0.904 (active)
- normalized growth (S. cerevisiae deletion strains, locus YNL322C, strain KRE1 (second series), hits give low values): 0.791 (active)
- normalized growth (S. cerevisiae deletion strains, locus YNL322C, strain KRE1, hits give low values): 0.934
- normalized growth (S. cerevisiae deletion strains, locus YNR049C, strain mso1, hits give low values): 0.772 (active)
- normalized growth (S. cerevisiae deletion strains, locus YNR052C, strain pop2, hits give low values): 0.918
- normalized growth (S. cerevisiae deletion strains, locus YOL006C, strain TOP1, hits give low values): 0.29 (active)
- normalized growth (S. cerevisiae deletion strains, locus YOL012C, strain htz1): 1.37
- normalized growth (S. cerevisiae deletion strains, locus YOL147C, strain pex11, hits give low values): 0.953
- normalized growth (S. cerevisiae deletion strains, locus YOR001W, strain rrp6, hits give low values): 0.864 (active)
- normalized growth (S. cerevisiae deletion strains, locus YOR061W, strain CKA2, hits give low values): 0.953
- normalized growth (S. cerevisiae deletion strains, locus YOR069W, strain VPS5, hits give low values): 0.934
- normalized growth (S. cerevisiae deletion strains, locus YOR070C, strain gyp1, hits give low values): 0.821 (active)
- normalized growth (S. cerevisiae deletion strains, locus YOR080W, strain dia2, hits give low values): 0.789 (active)
- normalized growth (S. cerevisiae deletion strains, locus YOR083W, strain WHI5, hits give low values): 0.772 (active)
- normalized growth (S. cerevisiae deletion strains, locus YOR106W, strain vam3, hits give low values): 0.595 (active)
- normalized growth (S. cerevisiae deletion strains, locus YOR136W, strain idh2, hits give low values): 0.928
- normalized growth (S. cerevisiae deletion strains, locus YOR144C, strain elg1, hits give low values): 0.933 (active)
- normalized growth (S. cerevisiae deletion strains, locus YOR184W, strain ser1, hits give low values): 0.894
- normalized growth (S. cerevisiae deletion strains, locus YOR231W, strain MKK1, hits give low values): 0.966
- normalized growth (S. cerevisiae deletion strains, locus YOR265W, strain rbl2, hits give low values): 0.822 (active)
- normalized growth (S. cerevisiae deletion strains, locus YOR270C, strain vph1, hits give low values): 0.294 (active)
- normalized growth (S. cerevisiae deletion strains, locus YOR290C, strain snf2, hits give low values): 0.778 (active)
- normalized growth (S. cerevisiae deletion strains, locus YOR316C, strain cot1, hits give low values): 0.968
- normalized growth (S. cerevisiae deletion strains, locus YPL051W, strain arl3, hits give low values): 0.657 (active)
- normalized growth (S. cerevisiae deletion strains, locus YPL055C, strain LGE1, hits give low values): 1.05
- normalized growth (S. cerevisiae deletion strains, locus YPL078C, strain atp4, hits give low values): 0.678 (active)
- normalized growth (S. cerevisiae deletion strains, locus YPL106C, strain sse1, hits give low values): 0.816 (active)
- normalized growth (S. cerevisiae deletion strains, locus YPL240C, strain hsp82, hits give low values): 0.825 (active)
- normalized growth (S. cerevisiae deletion strains, locus YPL241C, strain CIN2, hits give low values): 0.925 (active)
- normalized growth (S. cerevisiae deletion strains, locus YPL256C, strain CLN2, hits give low values): 1.02
- normalized growth (S. cerevisiae deletion strains, locus YPR119W, strain clb2, hits give low values): 0.967
- normalized growth (S. cerevisiae deletion strains, locus YPR141C, strain kar3, hits give low values): 0.839 (active)
- normalized growth (S. cerevisiae deletion strains, locus YPR163C, strain tif3, hits give low values): 0.957
- normalized growth (S. cerevisiae deletion strains, locus YPR167C, strain met16, hits give low values): 0.937
- normalized growth (S. cerevisiae deletion strains, strain wtn01, hits give low values): 0.951
- normalized growth (S. cerevisiae strains, strain wild type, hits give low values): 0.934
